PubChem BioAssay AID602393 (Broad Institute, 2012)
In all, about 350,000 compounds went through this assay and about 7,000 (2%) were called active. Cut-off read from the data, not from the text of the source: active = activation above about 40%; inconclusive = no clear call, values can overlap the other calls; inactive = below that. This excerpt belongs to a sample that is enriched for actives.

Assay: raisers of Bmi1 knock-in reporter signal – mouse ES cells, Bmi1 luciferase knock-in, single point, esBAF inhibitor project, primary screen (AID 602393);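 note: 0% = median of the plate's neutral control wells and 100% = double that signal; a rise in the Bmi1 reporter signal indicates esBAF inhibition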
Settings: 24 h, at 12.5 µM, hits give high values, 100% = twice the neutral-well signal
For `CSc1ccccc1NC(=O)c1cc(Cl)sc1Cl`, the reporter increase was -9.78% (inactive).
In the case of `COc1ccc(-c2ccc([C@@H]3[C@@H](C#N)N(C(=O)C4CCCCC4)[C@H]3CO)cc2)cc1`, the reporter increase is reported as 9.6% (inactive).
For `Cc1nc2ccccc2c(-c2ccccc2)c1C(=O)c1ccccc1`, the reporter increase was -1.09% (inactive).
With `O=C(OCc1nnc(-c2ccccc2)o1)c1cc(=O)[nH]c2ccccc12` the reporter increase was -2.08% (inactive).
In the case of `Fc1cccc(Cc2c(-c3cccc(Cl)c3)nc3ccc(Br)cn23)c1`, the reporter increase is reported as 57.3% (active).
In the case of `COc1ccc(N=C(C)c2sc3ccccc3c2O)cc1`, the reporter increase is reported as 50.4% (active).
In the case of `Cc1cc(C(=O)Nc2nnc(C3CC3)s2)c(C)s1`, the reporter increase is reported as 62.3% (active).
With `CCOC(=O)c1oc2ccccc2c1NC(=O)c1cccs1` the reporter increase was -0.529% (inactive).
With `C[C@H]1CCCCO[C@H](CN(C)C(=O)Nc2ccccc2)[C@@H](C)CN([C@@H](C)CO)C(=O)c2cc(NC(=O)Nc3ccc4c(c3)OCO4)ccc2O1` the reporter increase was 27% (inactive).
For `O=C(C[C@@H]1C=C[C@H](NC(=O)C2CCOCC2)[C@H](CO)O1)NCc1ccncc1`, the reporter increase was 5.38% (inactive).
In the case of `C/C(CC1CC(C)(C)OC1=O)=N/Nc1nc(-c2ccccc2)cs1` (centres undefined), the reporter increase is reported as 46.1% (active).
In the case of `CCOC(=O)C1(Cc2ccccc2C)CCCN(C(=O)CN2C(=O)CSC2=O)C1` (centres undefined), the reporter increase is reported as 15.7% (inactive).
For `COCCCN1C(=O)c2ccc(C(=O)OCC(=O)NCc3ccccc3OC)cc2C1=O`, the reporter increase was -0.788% (inactive).
In the case of `COc1ccccc1-c1ccc2c(c1)[C@H]1[C@H](CCN1S(=O)(=O)c1ccccc1)[C@@H](CO)N2`, the reporter increase is reported as -9.94% (inactive).
For `C[C@@H]1CN([C@@H](C)CO)C(=O)c2cc(NC(=O)Nc3ccc4c(c3)OCO4)ccc2O[C@@H](C)CCCCO[C@H]1CN(C)C(=O)Nc1ccc(C(F)(F)F)cc1`, the reporter increase was 0.715% (inactive).
With `CS(=O)(=O)Nc1ccc2c(c1)[C@@H]1C[C@H](CC(=O)NCc3cc(F)ccc3F)O[C@@H](CO)[C@@H]1O2` the reporter increase was 1.97% (inactive).
In the case of `C(=N\Nc1ccc2ccccc2n1)/c1ccc2c(c1)OCO2`, the reporter increase is reported as -72.8% (inactive).
With `CCCNC(=O)N1C[C@H]2[C@@H](c3ccccc31)[C@@H](CO)N2C(=O)NCCC` the reporter increase was -2.97% (inactive).
In the case of `Cc1cccc(N2O[C@H]3C=CC2CCCC3)n1`, the reporter increase is reported as 56.9% (active).
For `C[C@H](CO)N1C[C@H](C)[C@@H](CN(C)C(=O)Nc2ccc3c(c2)OCO3)OCCCC[C@H](C)Oc2ccc(NC(=O)Nc3ccc(F)cc3)cc2C1=O`, the reporter increase was 4.31% (inactive).
In the case of `O=C(C[C@H]1C=C[C@H](NC(=O)Cc2ccccn2)[C@@H](CO)O1)NCCc1ccccc1`, the reporter increase is reported as -5.91% (inactive).
With `Cc1ccc(NC(=O)c2ccc(Cl)nc2)cc1S(=O)(=O)N1CCOCC1` the reporter increase was 0.751% (inactive).
For `CN1CCN(C(=O)C[C@H]2C[C@@H]3c4cc(NC(=O)NC5CCCC5)ccc4O[C@@H]3[C@@H](CO)O2)CC1`, the reporter increase was -0.346% (inactive).
For `COc1ccc(C2CC(c3ccccc3)=NN2C(=O)c2ccc(Cl)c([N+](=O)[O-])c2)cc1` (centres undefined), the reporter increase was -0.268% (inactive).
With `CC(C)Cc1cc(C(=O)Nc2cc(Br)ccc2O)no1` the reporter increase was 30.6% (inactive).
With `Cc1ccc(S(=O)(=O)Oc2ccc(/C=N/NC(=O)c3ccncc3)cc2)cc1` the reporter increase was 4.2% (inactive).
With `O=C(/C=C/c1ccco1)NC(=S)N1CCCCC1` the reporter increase was 11.3% (inactive).
With `COc1ccc(-n2nc(C(=O)NCC(=O)N3CCN(c4ccccc4OC)CC3)c3ccccc3c2=O)c(OC)c1` the reporter increase was 30.3% (inactive).
For `COc1ccc(/C=C2/CCCc3ccccc3C2=O)cc1`, the reporter increase was 23.6% (inactive).
For `Cc1ccc(OCC(=O)Nc2ccc(N3CCN(C(=O)c4ccco4)CC3)cc2)c(C)c1`, the reporter increase was 0.555% (inactive).
With `Nc1nnnn1/N=C/c1cccs1` the reporter increase was 2.23% (inactive).
With `CC(C)(C)NC(=O)Cn1nnc(-c2ccccc2Cl)n1` the reporter increase was 56.6% (active).
With `Cc1ccc(NC(=O)CCCNC(=O)c2ccc(Cl)cc2)cc1S(=O)(=O)N1CCCCC1` the reporter increase was -3.1% (inactive).
In the case of `COc1ccc(S(=O)(=O)Nc2ccc3c(c2)C(=O)N([C@@H](C)CO)C[C@@H](C)[C@H](CN(C)Cc2ccc(C(F)(F)F)cc2)OCCCC[C@@H](C)O3)cc1`, the reporter increase is reported as -1.52% (inactive).
In the case of `C[C@H](CO)N1C[C@H](C)[C@H](CN(C)C(=O)Nc2ccc(C(F)(F)F)cc2)Oc2ccc(NC(=O)C3CC3)cc2C1=O`, the reporter increase is reported as -3.98% (inactive).
In the case of `CO[C@H]1CN(C)C(=O)c2cc(NS(C)(=O)=O)ccc2OC[C@@H](C)N(C(=O)NC(C)C)C[C@@H]1C`, the reporter increase is reported as -1.56% (inactive).
With `CC(C)NC(=O)N[C@@H]1CC[C@H](CC(=O)NCCN2CCCC2)O[C@@H]1CO` the reporter increase was -2.08% (inactive).
In the case of `CCc1sc(C(=O)N2CCN(CC(=O)Nc3cccc(F)c3)CC2)cc1C`, the reporter increase is reported as 79.7% (active).
For `CCC(=O)N1[C@H](C(=O)NCc2ccc(F)cc2)[C@@H](CO)[C@@H]2Cn3c(ccc(C4=CCCCC4)c3=O)[C@@H]21`, the reporter increase was -5.62% (inactive).
With `CCc1ccc(NC(=O)Nc2ccncc2)cc1` the reporter increase was 19.8% (inactive).
For `CCN1CCN(C(=O)CSc2ccc(C)cc2)CC1`, the reporter increase was 31% (inactive).
For `O=C(O)CSc1nnc(-c2ccc3c(c2)OCO3)n1-c1ccccc1`, the reporter increase was 19.1% (inactive).
With `Cn1c(CNc2nc(-c3ccccc3)cs2)nnc1SCC(=O)c1ccccc1` the reporter increase was 6.92% (inactive).
In the case of `Cc1ccc2nc(Nc3ccccc3)cc(C)c2c1`, the reporter increase is reported as 48.3% (active).
With `O=C(C[C@@H]1CC[C@@H](NC(=O)C2CCOCC2)[C@H](CO)O1)Nc1ccc(-c2ccccc2)cc1` the reporter increase was 8.43% (inactive).
In the case of `CCOC(=O)c1ccc(-c2ccc(C(=O)Nc3cccnc3)o2)cc1`, the reporter increase is reported as 58.2% (active).
For `C[C@@H]1CN([C@H](C)CO)C(=O)c2cc(Br)cnc2O[C@@H]1CN(C)C(=O)C1CC1`, the reporter increase was -3.93% (inactive).
For `Cn1c(SCC(=O)c2ccc(F)cc2)nnc1-c1ccccn1`, the reporter increase was 39.1% (inactive).
In the case of `CC(OC(=O)c1cc2ccccc2[nH]1)C(=O)N(C)c1ccccc1` (centres undefined), the reporter increase is reported as 7.66% (inactive).
